In the library only some 19% were active in any assay of this set; here they are far more common.
DT40 TDP1 no CPT: qHTS for Inhibitors of human tyrosyl-DNA phosphodiesterase 1 (TDP1): qHTS in cells in absence of CPT; DT40 Tdp1-/- hTDP1 cells, no CPT, ATP luminescence, 48 h; Potency, µM (highest dose often 46.2 µM), for the others: at the top dose activity change, negative = growth inhibition, actives largely listed as inhibitors; hit rate 15% among 420,000; AID 686978, 2013; note: potency is the fitted concentration of half-maximal effect; nearly all actives have a fitted effect of over 55% in size
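Cells were dispensed at 400 per well, compounds added by pin tool, plates incubated ≥48 hr at 37 °C, then CellTiter-Glo added for 30 min at room temperature before luminescence reading. Line: DT40 Tdp1-/- complemented with hTDP1; camptothecin omitted.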
uPA generation: qHTS for Inhibitors of Cell Surface uPA Generation; AID 540303, 2011; hit rate 0.31% among 330,000; Potency, µM (series often up to 38.3 µM), inactives show at the highest dose activity change, negative = inhibition, actives largely listed as inhibitors; cell surface uPA generation assay, qHTS; active = well fitted inhibition curve with a large enough effect; inconclusive = small, poorly fitted or top-dose-only effect; inactive = no such curve, though single readings can be large or run the other way; tested in mouse RAW 264.7 cells; note: potency is the fitted concentration of half-maximal effect; nearly all actives have a fitted effect of over 55% in size
HT1080 IDH1KD tx: qHTS for induction of synthetic lethality in tumor cells producing 2HG: qHTS for the HT-1080-IDH1KD cell line. Potency, µM (doses to about 46.1 µM), for inactives: at the highest dose activity, negative = toxicity, hits mostly cytotoxic. hit rate 2% among 360,000. AID 686971, 2013. HT-1080 IDH1 knockdown viability, ATP luminescence, 48 h;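 note: potency is the fitted concentration of half-maximal effect; 0% = DMSO wells and -100% = cell-free medium wells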
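% activity derives from luminescence (CellTiter-Glo), normalised to DMSO and no-cell wells. HT-1080-IDH1KD cells, 750/well, had 48 h compound exposure at 37 °C.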
IL1B secr inh: qHTS for Inhibitors of Inflammasome Signaling: IL-1-beta AlphaLISA Primary Screen; activity change, % at 57.5 µM; hit rate 4.7% among 360,000; THP-1 LPS/ATP IL-1B secretion, AlphaLISA, 16 h; active compounds read low; in the data active = activity change below about -50%; inconclusive = mostly about -30% to -49%
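Secreted IL-1B measured by AlphaLISA bead assay after 16 h compound exposure of THP-1 cells; compounds (final up to 57.5 uM) added 1 h before LPS (250 ng/mL) and ATP (1.25 mM) stimulation; lower signal means less secretion.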
TDP1 cell CPT: qHTS for Inhibitors of human tyrosyl-DNA phosphodiesterase 1 (TDP1): qHTS in cells in presence of CPT. chicken DT40 Tdp1-/-;hTDP1 cells + 20 nM CPT, ATP luminescence, 48 h. Potency, µM (series often up to 46.2 µM), for the others: top-dose activity change, negative = growth inhibition, usual class: inhibitors. hit rate 12% among 420,000; note: potency is the fitted concentration of half-maximal effect; nearly all actives have a fitted effect of over 55% in size
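Chicken DT40 Tdp1-/- cells complemented with human TDP1, 400 cells/well, exposed to compounds plus 20 nM camptothecin for at least 48 h at 37 C; viability read as ATP content by CellTiter-Glo luminescence.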
HT1080-NT tox: qHTS for induction of synthetic lethality in tumor cells producing 2HG: qHTS for the HT-1080-NT fibrosarcoma cell line; Potency, µM (doses to about 46.1 µM), without a hit: at the top dose activity, negative = less viability, hits mostly cytotoxic; AID 686970, 2013; hit rate 1.6% among 360,000; HT-1080-NT fibrosarcoma viability, CellTiter-Glo ATP luminescence, 48 h;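 note: NT is the 2HG producing partner of a matched IDH1 knockdown line; potency is the fitted concentration of half-maximal effect; 0% = DMSO-treated cells and -100% = media-only wells without cells; nearly all actives have a fitted effect of over 55% in size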
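Viability by CellTiter-Glo luminescence after 48 h compound exposure at 37C of HT-1080-NT cells (750/well, RPMI, 5% FBS). % activity scaled between DMSO wells and medium-only wells, then curve-fitted and categorized by curve class.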
Starred values were filed as active, the others as inactive. Unless noted, calls come from the whole dose curve; as a rule, active = well fitted curve in the direction sought with a large enough effect; inconclusive = small, poorly fitted or top-dose-only effect, or another doubt; inactive = no such curve, though single readings can be large; an effect the other way counts as inactive or inconclusive. Unless noted, % is set by controls: 0 for no effect and ±100 for the full control effect.

For CCOC(=O)Cn1c(=N)n(CCOc2ccc(Br)cc2)c2ccccc21 the results were DT40 TDP1 no CPT 16µM*, uPA generation -4%, HT1080 IDH1KD tx -13%, TDP1 cell CPT 23µM* and HT1080-NT tox 0%.
For COc1ccc(-c2cn3nc(N4CCC(C(=O)Nc5cccc(OC)c5)CC4)sc3n2)cc1 the results were DT40 TDP1 no CPT -25% and TDP1 cell CPT inconclusive.
`O=C(CSc1ccccc1)Nc1ccc2c(c1)OCCO2` gave DT40 TDP1 no CPT 10%, uPA generation 0%, HT1080 IDH1KD tx 1%, IL1B secr inh -2, TDP1 cell CPT 2% and HT1080-NT tox 6%.
Screening COc1ccccc1N(CC(=O)N1CCN(Cc2ccccc2)CC1)S(=O)(=O)c1ccccc1 returned DT40 TDP1 no CPT 16µM*, HT1080 IDH1KD tx 0%, IL1B secr inh 0, TDP1 cell CPT 23µM* and HT1080-NT tox 6%.
`COc1ccccc1N(C)S(=O)(=O)c1ccc(C(=O)Nc2ccncc2)cc1` gave DT40 TDP1 no CPT 18µM*, uPA generation 10%, HT1080 IDH1KD tx -2%, IL1B secr inh -1, TDP1 cell CPT inconclusive and HT1080-NT tox -4%.
For CCN(CC)C(=O)c1cccc(-c2csc(C(O)c3ccc(F)c(OC)c3)n2)c1 (configuration not stated) the results were DT40 TDP1 no CPT 16µM*, HT1080 IDH1KD tx inconclusive, IL1B secr inh -1, TDP1 cell CPT 18µM* and HT1080-NT tox 1µM*.
O=C(O)c1ccc(-n2nncc2-c2ccccc2)cc1 was read as DT40 TDP1 no CPT -13%, uPA generation -1%, HT1080 IDH1KD tx 9%, IL1B secr inh 2, TDP1 cell CPT -17% and HT1080-NT tox 10%.
Screening Nc1nsc2ccccc12 returned DT40 TDP1 no CPT 2.2µM*, uPA generation inconclusive, HT1080 IDH1KD tx 2.5µM*, IL1B secr inh -99*, TDP1 cell CPT 3.3µM* and HT1080-NT tox 2.5µM*.
`O=C(NCc1cccc(F)c1)C1CCN(c2nc3ccccc3nc2C(F)(F)F)CC1` gave DT40 TDP1 no CPT inconclusive and TDP1 cell CPT -24%.
For CC(C)N(C(=O)[C@H]1C[C@H](CC(=O)NCC23CC4CC(CC(C4)C2)C3)C(=O)N2CCc3c([nH]c4cc(-c5ccco5)ccc34)[C@]12C)C(C)C the results were DT40 TDP1 no CPT inconclusive, uPA generation -5%, HT1080 IDH1KD tx 8%, IL1B secr inh -24, TDP1 cell CPT inconclusive and HT1080-NT tox 2%.
For NC(=S)NN=Cc1nccc2c(N)cccc12 the results were DT40 TDP1 no CPT 1.2µM*, HT1080 IDH1KD tx inconclusive, IL1B secr inh 120, TDP1 cell CPT 1.8µM* and HT1080-NT tox inconclusive.
`CCCC(=O)NCC(c1cccs1)S(=O)(=O)c1ccc(Cl)cc1` (configuration not stated) gave DT40 TDP1 no CPT -21%, uPA generation 2%, HT1080 IDH1KD tx 5%, IL1B secr inh 19, TDP1 cell CPT inconclusive and HT1080-NT tox -5%.
For CC1Cc2ccccc2N1C(=O)COC(=O)c1ccc(Cl)c(S(=O)(=O)N2CCOCC2)c1 (configuration not stated) the results were DT40 TDP1 no CPT -12%, uPA generation -2%, HT1080 IDH1KD tx -4%, IL1B secr inh -5, TDP1 cell CPT inconclusive and HT1080-NT tox -2%.
For CC1CCN(c2cc(N3CCN(C(=O)c4ccc(F)c(F)c4)CC3)c([N+](=O)[O-])cc2F)CC1 the results were DT40 TDP1 no CPT 23µM*, uPA generation -2%, HT1080 IDH1KD tx 3%, IL1B secr inh -26, TDP1 cell CPT inconclusive and HT1080-NT tox -2%.
`Cc1ccc(S(=O)(=O)N/N=C\c2ccc([N+](=O)[O-])o2)cc1C` gave DT40 TDP1 no CPT inconclusive, uPA generation -12%, HT1080 IDH1KD tx 0%, IL1B secr inh -23, TDP1 cell CPT 18µM* and HT1080-NT tox 16%.
`CCn1c(SCc2nc3scc(-c4ccccc4)c3c(=O)[nH]2)nnc1-c1cccs1` gave DT40 TDP1 no CPT 21µM*, uPA generation -1%, HT1080 IDH1KD tx inconclusive, IL1B secr inh 1, TDP1 cell CPT 21µM* and HT1080-NT tox inconclusive.
For COc1cccc(CN(C)CC(=O)Nc2ccccc2C(C)C)c1 the results were DT40 TDP1 no CPT 16µM*, uPA generation 12%, HT1080 IDH1KD tx -5%, IL1B secr inh -13, TDP1 cell CPT inconclusive and HT1080-NT tox -12%.
Screening CC(C)CCNC(=O)c1cccc(Nc2nc3ccccc3n3nnnc23)c1 returned DT40 TDP1 no CPT 18µM* and TDP1 cell CPT 21µM*.
Screening Cc1ccc(S(=O)(=O)N(C)C[C@@H]2OCc3cnnn3CCCC(=O)N([C@@H](C)CO)C[C@H]2C)cc1 returned DT40 TDP1 no CPT -11%, HT1080 IDH1KD tx -1%, IL1B secr inh 13, TDP1 cell CPT -4% and HT1080-NT tox -13%.
`CC1=C(c2ccc(C)c(C)c2)S(=O)(=O)N=C1N1CCN(c2cccc(C(F)(F)F)c2)CC1` gave DT40 TDP1 no CPT -4% and TDP1 cell CPT 0%.
For Cc1ccc(C)c(NC(=O)C(Sc2nnc(-c3cccs3)o2)c2ccccc2)c1 (configuration not stated) the results were DT40 TDP1 no CPT -1%, uPA generation 3%, HT1080 IDH1KD tx 16%, IL1B secr inh 16, TDP1 cell CPT 3% and HT1080-NT tox 11%.
For Cc1c(-c2cccc(Cl)c2)nc2ccccc2c1C(=O)OCC(=O)Nc1ccc2c(c1)OCO2 the results were DT40 TDP1 no CPT inconclusive, uPA generation 4%, HT1080 IDH1KD tx inconclusive, IL1B secr inh -59*, TDP1 cell CPT inconclusive and HT1080-NT tox -24%.
For CC(OC(=O)Cc1c(F)cccc1Cl)C(=O)NC1(C#N)CCCCC1 (configuration not stated) the results were DT40 TDP1 no CPT -4%, uPA generation 7%, HT1080 IDH1KD tx 12%, IL1B secr inh -9, TDP1 cell CPT -10% and HT1080-NT tox 12%.
CCOCc1cc(CN2CCCC(CNC(=O)c3ccco3)C2)ccc1OC (configuration not stated) was read as DT40 TDP1 no CPT 1%, uPA generation -2%, HT1080 IDH1KD tx 7%, IL1B secr inh 20, TDP1 cell CPT -10% and HT1080-NT tox -2%.

High-throughput results from PubChem BioAssay.
